Assay outcomes deposited in PubChem by Broad Institute.
MITF TRPM1 inh = inhibitors of MITF-dependent TRPM1 promoter reporter, primary screen, cell-based, SK-MEL-5, single point, luciferase. SK-MEL-5 TRPM1 promoter luciferase, 24 h. inhibition, % at 12.5 µM. hit rate 0.83% among 330,000;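 active means mean inhibition across replicates of 60% or more, whatever share of single replicates reaches that level; inconclusive means some that reach 60%, reason not given; inactive means mean inhibition across replicates below 60%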
PGC1a acetyl inh = inhibitors of PGC1a acetylation signal, primary screen, cell-based, U2OS, AlphaScreen, inhibitor mode | hit rate 0.17% among 350,000 | AID 651687, 2012 | AlphaScreen anti-acetyl-lysine; with virally co-expressed GCN5 acetyltransferase | inhibition, % at 15.6 µM;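 active means every replicate shows inhibition of at least 40%; inconclusive means mean inhibition at least 40% but some replicate below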;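 further: 0% = neutral control wells and 100% = positive control wells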
PAX8 reporter = inhibitors of PAX8-driven TPO luciferase reporter, primary screen, RMG-I cells, single concentration | AID 652154, 2013 | inhibition, % at 12.6 µM | hit rate 1.2% among 360,000 | SteadyGlo, 24 h;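 active means mean replicate inhibition at least 60% with every replicate also reaching 60%; inconclusive means only one of the two criteria is met; inactive means mean below 60% and not all replicates reaching 60%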;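 further: luciferase light reporting Pax8 driven TPO promoter activity; plate controls were median of neutral control wells for no effect and mitoxantrone controls for full effect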
LMP1 NFkB inh = EBV LMP1-driven NF-kappaB luciferase reporter inhibitors, primary screen, cell-based, luminescence, single point; AID 504558, 2011; hit rate 0.69% among 350,000; inhibition, % at 12.5 µM; LMP1-induced NF-kappaB luciferase reporter cells; in the data active means inhibition above about 41%; inconclusive means no clear call, values can overlap the other calls;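 further: 0% = neutral control wells and 100% = reference inhibitor control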
EWS-Fli block = EWS/Fli-driven NR0B1 reporter inhibitors, primary screen, A673 cells, NR0B1 luciferase, luminescence, MLPCN library; viability-normalised; inhibition, % at 12.6 µM; hit rate 0.67% among 350,000; AID 651661, 2012;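 active means mean inhibition of at least 50% after viability correction, with every replicate also passing that limit; inconclusive means mean reaches 50% but only one of two replicates passes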;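 further: firefly luciferase signal divided by Alamar Blue viability fluorescence both relative to DMSO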
LGR2 antag = inhibitors of bursicon-induced LGR2 CRE-luciferase signal, primary screen, cell-based, HEK293, CRE-luciferase reporter, bursicon stimulation; bursicon-stimulated, 4 h; inhibition, % at 9.99 µM; hit rate 0.35% among 380,000; AID 720647, 2013;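 active means drop in luminescence signal, shown as inhibition above about 50% in the replicate tests, limit read from the data, passing the limit was not always enough; inconclusive means probably only some replicates passing the limit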;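 further: agonist challenge used bursicon conditioned medium at about half maximal strength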
* marks the source's active call; other numbers are inactive results; ? = inconclusive; / = no result given. A selection: hits, their analogues and other compounds. The true share with any hit is near 2.2%.

SMILES | MITF TRPM1 inh | PGC1a acetyl inh | PAX8 reporter | LMP1 NFkB inh | EWS-Fli block | LGR2 antag
O=C(OCc1ccccc1)N(CCCCN(CCCNCc1ccccc1)C(=O)OCc1ccccc1)CCCNCc1ccccc1 | 97.3* | / | 97.7* | -46.6 | ? | 3.3
O=C(O)c1ccc(Cn2cc(/C=C\[N+](=O)[O-])c3ccccc32)o1 | 9.4 | -7.5 | 21.9 | 13.4 | 21.0 | 8.5
CCCNC(=O)N1CC2(C1)[C@H](c1ccccc1)[C@H](CO)N2Cc1ccc(F)cc1 | / | -21.8 | -4.7 | / | 9.9 | 3.8
CCOc1ccc2nc(NC(=O)c3ccccn3)sc2c1 | 80.1* | -4.1 | 36.7 | 57.4* | 70.4* | 88.8*
O=C1C2C3C=CC(C4CC34)C2C(=O)N1/N=C/c1ccc(-c2ccc([N+](=O)[O-])cc2)o1 (centres undefined) | 19.2 | 3.6 | -1.3 | -3.1 | 3.8 | -10.3
COc1cc(C#Cc2c(-c3cncn3C)n(C)c3ccc(-c4cc(OC)c(OC)c(OC)c4)cc23)cc(OC)c1 | 11.6 | / | 73.3* | -12.9 | 22.8 | /
COC(=O)C[C@H]1CC[C@@H]2[C@H](COc3ccc(NC(=O)c4cscn4)cc3C(=O)N2C)O1 | / | 3.4 | -10.2 | / | -0.1 | 0.8
CN(C)/N=C/c1ccc(OC(=O)c2cccc([N+](=O)[O-])c2)cc1 | 0.9 | -2.5 | -9.5 | 1.9 | 1.8 | 5.5
Cc1ccccc1-c1ccccc1[C@H]1[C@@H](C#N)N(C(=O)c2ccccc2)[C@H]1CO | / | -12.8 | / | / | 20.0 | -9.4
O=C(c1cccc([N+](=O)[O-])c1)N1CCN(c2cccc(Cl)c2)CC1 | 0.8 | / | 38.1 | 16.5 | / | -7.6
C[C@@H]1CN([C@H](C)CO)C(=O)c2cccc(N(C)C)c2O[C@@H]1CN(C)C(=O)NC1CCCCC1 | / | 4.4 | 0.3 | / | / | 7.5
Cc1ccc(C(=O)NCC(=O)N(C)Cc2cccc(F)c2)s1 | -8.8 | / | -17.9 | 50.7* | -11.5 | -14.5
O=C(NC1CCCC1)[C@H]1[C@H](CO)[C@H]2Cn3c(ccc(-c4cccnc4)c3=O)[C@H]2N1CC1CC1 | / | / | -1.4 | / | -8.1 | -8.0
C[C@@H]1CN([C@H](C)CO)C(=O)c2cc(NC(=O)Nc3ccc4c(c3)OCO4)ccc2O[C@@H](C)CCCCO[C@H]1CN(C)Cc1ccc(C(F)(F)F)cc1 | / | 9.1 | 84.8* | / | 66.4* | 27.9
CCC(=O)N1CCN(c2ccnc3cc(Cl)ccc23)CC1 | -3.6 | / | -7.3 | 24.0 | 9.1 | 4.8
C[C@@H]1CN([C@@H](C)CO)C(=O)c2cc(NS(=O)(=O)c3ccc(F)cc3)ccc2O[C@@H](C)CCCCO[C@@H]1CN(C)Cc1ccccc1 | / | -3.3 | 37.5 | / | -8.3 | -2.0
CCCCC1Cc2[nH]c(=S)[nH]c(=O)c2C(c2ccc(Cl)cc2)O1 (centres undefined) | / | 0.1 | -9.8 | / | 7.0 | -12.8
CN(C)CCNCCCNc1c2ccccc2nc2cccc([N+](=O)[O-])c12 | 103.2* | 2.5 | 20.2 | -5.8 | 5.9 | -5.5
COc1ccc(S(=O)(=O)N2CCC(C(=O)NC3CC3)CC2)cc1 | -1.8 | -6.5 | -3.6 | 3.9 | 2.3 | -24.0
CCN(CC)c1ccc(/C=N/NC(=O)c2c(Cl)cnn2C)c(O)c1 | 16.5 | / | 53.1 | 51.8* | / | -14.5
CC(C)C[C@@H](CN1CCCC1CN1C(=S)NC[C@@H]1Cc1ccc(O)cc1)N1C[C@H](Cc2ccc(O)cc2)N(CCc2ccccc2)C1=S (some centres undefined) | 34.6 | / | 71.2* | 7.4 | 7.3 | 6.1
COc1cccc(S(=O)(=O)N2C[C@@H](O)COC[C@H]3O[C@H](CC(=O)Nc4ccccc4)CC[C@@H]32)c1 | / | -2.8 | 4.1 | / | -5.4 | 8.9
Cc1ccc(C(=O)NN=CC(=O)c2ccccc2)c(C)c1 | -58.6 | / | -182.9 | -34.8 | -7.7 | 70.0*
CC1=Nc2cc(C(=O)O)ccc2Sc2ccc(Br)cc21 | 14.0 | -1.0 | 14.9 | 1.1 | 0.5 | -5.5
CN1CCN(Cc2nc3ccccc3c(=O)n2Cc2nc(-c3ccc4ccccc4c3)cs2)CC1 | 88.1* | / | 17.2 | 5.6 | 39.6 | 89.8*
SMILES | MITF TRPM1 inh | PGC1a acetyl inh | PAX8 reporter | LMP1 NFkB inh | EWS-Fli block | LGR2 antag
COc1ccc(S(=O)(=O)N(C)C[C@H]2Oc3ccc(NC(=O)Nc4c(C)noc4C)cc3CC(=O)N([C@H](C)CO)C[C@H]2C)cc1 | / | 5.7 | / | / | 1.8 | -8.4
O=C1/C(=C/c2ccccc2)CCc2ccc(Cl)nc21 | 36.1 | / | 0.5 | 5.8 | -4.7 | 70.1*
COC(=O)C[C@H]1C=C[C@H](NC(=O)Nc2ccc(C(F)(F)F)cc2)[C@H](CO)O1 | / | 11.7 | -6.5 | / | -44.1 | 25.4
CC(C)NC(=O)N(C)C[C@H]1Oc2ccc(NC(=O)Nc3ccc4c(c3)OCO4)cc2C(=O)N([C@@H](C)CO)C[C@H]1C | / | -0.3 | / | / | -10.0 | 1.2
O=C1O[C@@H](c2ccccc2)[C@@H](c2ccccc2)N2[C@@H](c3ccc(O)cc3)[C@]3(C(=O)Nc4ccc(C#CC5=CCCCC5)cc43)[C@@H](C(=O)O)[C@H]12 | / | -3.4 | / | / | -7.6 | /
Cc1noc(C)c1S(=O)(=O)N(C)C[C@@H]1OCCCC[C@@H](C)Oc2ccc(NS(=O)(=O)c3ccc(Cl)cc3)cc2C(=O)N([C@@H](C)CO)C[C@@H]1C | / | -1.3 | 32.8 | / | 1.9 | 3.9
CC(=O)c1sc(NC(=O)C2COc3ccccc3O2)nc1C (centres undefined) | / | / | 18.4 | 48.6* | 46.1 | /
O=C1Nc2ccc(Br)cc2/C1=C/C(=O)c1ccccc1 | 75.2* | 4.6 | -13.3 | -0.9 | 32.1 | 11.1
COc1ccc(/C=C/c2nc3ccccc3c(=O)o2)cc1 | 2.0 | / | 84.2* | 50.7* | 71.0* | 90.3*
COc1cccc(-c2nc3ccccc3s2)c1O | -18.9 | 3.4 | -36.1 | -10.5 | -123.9 | 52.9*
COc1ccc(NC(=O)Nc2ccc3c(c2)C(=O)N([C@H](C)CO)C[C@@H](C)[C@H](CN(C)Cc2ccc(C(F)(F)F)cc2)O3)cc1 | / | -22.7 | 11.6 | / | 2.0 | 3.2
C[C@@H]1CCCCO[C@@H](CN(C)S(=O)(=O)c2ccc(F)cc2)[C@H](C)CN([C@@H](C)CO)C(=O)c2cc(NS(=O)(=O)c3ccc(F)cc3)ccc2O1 | / | -6.4 | 8.4 | / | 14.0 | -5.7
COCC(=O)N1C[C@H](C)[C@@H](OC)CN(C)C(=O)c2cc(NC(=O)C3CCC3)ccc2OC[C@H]1C | / | 38.9 | -13.6 | / | -4.1 | -4.4
COc1ccc([Si](C)(C)[C@@H]2[C@@H](CCn3cc(CCO)nn3)O[C@]3(C(=O)N(Cc4ccc(N5CCOC5=O)cc4)c4ccccc43)[C@H]2C)cc1 | / | -18.6 | / | / | 35.5 | /
CC(C)(C)c1ccc(C(=O)NCCOc2ccccc2)cc1 | 9.4 | 5.0 | -6.5 | 17.4 | 64.2* | 62.1*
COc1ccc(S(=O)(=O)Nc2ccc3c(c2)CC(=O)N([C@H](C)CO)C[C@H](C)[C@@H](CN(C)Cc2ccc(Oc4ccccc4)cc2)O3)cc1 | / | -1.3 | 68.0* | / | 27.7 | 4.8
C[C@H]1CN([C@@H](C)CO)C(=O)Cc2cc(NC(=O)Nc3ccc4c(c3)OCO4)ccc2O[C@@H]1CN(C)CC1CCCCC1 | / | -7.9 | 101.1* | / | 2.1 | -28.8
CO[C@@H]1CN(C)C(=O)c2cc(NS(=O)(=O)CC(F)(F)F)ccc2OC[C@@H](C)N(Cc2ccccn2)C[C@@H]1C | / | -6.0 | 1.6 | / | -0.3 | 3.6
CCCCN1CCc2c1nc1ccc(Br)cc1c2N | 66.2* | -13.6 | / | 1.9 | -9.5 | -5.3
CCCCN1C=CC(=C2N=c3cccc([N+](=O)[O-])c3=N2)C=C1 | -6.1 | / | -27.7 | -4.2 | -14.1 | 23.5
CCCC(=O)NC(c1cccc([N+](=O)[O-])c1)c1ccc2cccnc2c1O (centres undefined) | / | 29.6 | 77.8* | 67.6* | 11.4 | 40.9
COc1ccc2[nH]c(C)c(CCN3C(=O)OC(C)(C)C3(C)O)c2c1 (centres undefined) | -7.2 | / | 17.0 | 90.1* | -4.3 | -13.4
CC(C)NC(=O)N[C@@H]1CC[C@H](CCNS(=O)(=O)c2ccc(F)cc2)O[C@@H]1CO | / | -5.5 | 10.5 | / | 4.4 | -7.6
CC(C)NC1=C(Cl)C(=O)c2ccccc2C1=O | 79.8* | 9.0 | / | -17.2 | / | /
